Screens deposited in PubChem by Broad Institute.
This is one part of a sample in which hits are shown more often than they occur.
Tg IFNy HTS: T. gondii growth inhibition with IFN-gamma, primary screen, cell-based; Toxoplasma gondii growth in IFN-gamma-treated host cells; stronger effect = lower value; activity change, negative = inhibition, % (no concentration beside the values); 3.8% of 69,000 active; in the data active = activity change below about -70%, passing the limit was not always enough;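 also: host cells are HeLa cells infected with Toxoplasma gondii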
Each line names hits and unclear results; the compound was inactive in the other large screens; ! = a repeat was not active.

COCC(=O)N(C)CCOc1c(C)ccc(C)c1C	Tg IFNy HTS -78
O=C(NC1CC1)C1CNCCN1C(=O)CCn1cc(Cl)cn1 (centres undefined)	none
CCOc1ccc(NC(=O)Cn2ncc3c(N4CCN(c5ccccn5)CC4)ncnc32)cc1	none
COc1ccc(Cl)cc1NC(=O)Nc1ccc(-c2nc(-c3ccccc3)co2)cc1	none
CCS(=O)(=O)N1CCN(c2nnc(-c3cccs3)c(-c3cccs3)n2)CC1	none
CNC(=O)c1cnc(C)nc1CCNC(=O)CC1(c2ccc(C)cc2)CCOC(C)(C)C1 (centres undefined)	none
O=C1C(Cc2ccccc2)N=C2c3ccccc3N=C(SCc3ccc(F)cc3)N12 (centres undefined)	none
Cc1cc(CN(C)Cc2c(C)nn(-c3ccc(F)cc3)c2C)n[nH]1	none
O=C(NC1CCCCCC1)C1CC(=O)N(CCc2c[nH]c3ccc(Cl)cc23)C1 (centres undefined)	none
COc1ccc(-c2nc(Cn3ccn4nc(-c5cccs5)cc4c3=O)c(C)o2)cc1	none
CSc1ccc(C2c3[nH]c4ccccc4c3CCN2C(=O)C2CC2)cc1 (centres undefined)	none
COCCOC(=O)C1=C(C)NC(C)=C(C(=O)OC(C)C)C1c1cccc([N+](=O)[O-])c1 (centres undefined)	none
CC(=O)OCc1ccc(CN2CCC(C3Nc4ccccc4S(=O)(=O)N3)CC2)o1 (centres undefined)	none
COc1ccc(CN(CCN(C)C)c2ncccn2)cc1	none
O=C(C1CCCCC1)N1CCc2c([nH]c3ccccc23)C1c1ccc(F)cc1 (centres undefined)	Tg IFNy HTS -75
COc1ccc(N2C(=O)C3CSC(c4ccc(F)cc4)N3C2=O)cc1 (centres undefined)	none
CCN1CCN(CCCNC(=O)C2=C(C)C(=O)OC23CCN(S(=O)(=O)CC)CC3)CC1	none
Cc1cc(C(F)(F)F)n2nc(C(=O)N3CCC(c4onc5c4CC(C)CC5)CC3)cc2n1 (centres undefined)	none
Cn1cc(CN2CCCC2c2cncc(Nc3ccccn3)n2)c2cc(F)ccc21 (centres undefined)	Tg IFNy HTS -100
C=C[C@H]1CN2CC[C@H]1C[C@H]2[C@H](O)c1ccnc2ccc(OC)cc12	Tg IFNy HTS -85
O=C(c1sc2cc(Cl)ccc2c1Cl)N1c2ccccc2Sc2ccccc21	Tg IFNy HTS -80
COc1ccc(S(=O)(=O)N(C)C[C@H]2OCCCC[C@@H](C)Oc3ccc(NC(=O)Cc4ccccc4)cc3C(=O)N([C@@H](C)CO)C[C@H]2C)cc1	Tg IFNy HTS -102
O=C1N(Cc2ccccc2)C(=O)C2(CCN(Cc3ccsc3)CC2)N1CCc1ccccc1	none
O=C(Nc1cccc(Cl)c1)Nc1ncc(CCNc2ncnc3ccsc23)s1	Tg IFNy HTS -73
CCC(C)NC(=O)c1nc(-c2cccc(F)c2)n2c1CCCCC2 (centres undefined)	Tg IFNy HTS -98
COc1ccccc1NC(=O)Nc1ccc(-c2nc(-c3ccc(C)cc3)co2)cc1	Tg IFNy HTS -77
O=C(NCc1ccccc1)c1c(O)c2cccnc2n(-c2ccc(F)cc2)c1=O	none
CC(=O)c1cccc(NC(=S)Nc2ccc(F)cc2)c1	none
CCOC(=O)c1[nH]c(C)c(CN(Cc2ccc(C)cc2)C(=O)c2cc3ccc(OC)cc3[nH]2)c1C	none
Cc1cccc2cc(C#N)c(SCC(=O)N3CCCc4ccccc43)nc12	none
CO[C@@H]1CCN(S(=O)(=O)c2ccccc2)[C@H]1Cc1cnn(C)c1	none
Cc1ccc(NC(=O)C(CC(C)C)NS(=O)(=O)c2ccc3[nH]c(=O)ccc3c2)cc1 (centres undefined)	none
CCCN1C(=O)CCc2cc(NC(=O)c3cc4ccccc4[nH]3)ccc21	none
OCCOCc1nnn2c1CN(C1CCOCC1)CCC2	none
CC(=O)N1CC(C)Oc2ccc(S(=O)(=O)N3CCC4(CC3)Nc3ccccc3-n3cccc34)cc21 (centres undefined)	none
CC(=O)N1CCC2(CCOCC2COc2ccccn2)CC1 (centres undefined)	none
Cc1ccc(NC(=O)CN2C(=O)CCc3cc(S(=O)(=O)N4CCC(C)CC4)ccc32)cc1F	none
CSc1nnc(-c2ccccc2)n1C	none
O=C(NCCc1csc(-c2ccc(Cl)cc2)n1)C(=O)Nc1cccc(F)c1	none
COc1nc(Nc2ccccc2)nc(OC)n1	Tg IFNy HTS -115.5
CCC(C)[C@H]1O[C@]2(C=C[C@@H]1C)C[C@@H]1C[C@@H](C/C=C(\C)[C@@H](OC3C[C@H](OC)C(O[C@H]4C[C@H](OC)[C@@H](NC(C)=O)[C@H](C)O4)[C@H](C)O3)[C@@H](C)/C=C/C=C3\CO[C@@H]4[C@H](O)C(C)=C[C@@H](C(=O)O1)[C@]34O)O2 (some centres undefined)	none
Fc1ccc(N2CCCN(Cc3ccc4nonc4c3)CC2)cc1	none
CN1CC2(CCN(CCSc3ccccc3)C2)OC1=O (centres undefined)	none
CCOc1ccc(-c2nc(Cn3nnc(C(=O)Nc4ccccc4OCC)c3C)c(C)o2)cc1	none
CC1CCN(c2nc(C(=O)NCC(C)c3ccccc3)nc3ccccc23)CC1 (centres undefined)	none
Cc1ccc(C)c(OCC(=O)N(C)Cc2cc(C(C)C)on2)c1C	none
Cc1ccc(NC(=O)c2ccc(CN3CCN(C)CC3)cc2)cc1Nc1nc(-c2cccnc2)cs1	none
Cc1cc(C(=O)Oc2ccc(Cl)cc2)no1	none
CN(C)CCN1C(=O)CO[C@H]2CN(C(=O)COc3ccccc3)C[C@@H]21	none
Clc1ccc(Sc2nc3ccccc3nc2Sc2ccc(Cl)cc2)cc1	none
COc1ccc(C2SC(C)C(=O)Nc3c2c(C)nn3-c2ccccc2)cc1OC (centres undefined)	none
CN(C)CC/C=C1\c2ccccc2Sc2ccc(Cl)cc21	Tg IFNy HTS -77.1!
CCc1ccccc1OC1CN(Cc2ncc[nH]2)C1	none
Cn1c(CNC(=O)C2CCC2)nc2c1CN(C(=O)c1ccc(OC(F)(F)F)cc1)CC2	none
Cc1nnc([C@@H]2CC[C@H]3[C@H](CCN3Cc3cccs3)O2)o1	none
O=C(NCCc1nc(-c2ccccn2)no1)c1cccc2ccnn12	none
CC(C)NC(=O)N1CCC2(CC1)CC(=O)N(c1cccnc1)c1ccccc12	none
CCc1nc(SCc2nnc(-c3ccc(C)cc3)o2)c2c(C)c(C)sc2n1	none
O=C(c1ccc(F)cc1)N1c2ccccc2Sc2ccc(C(F)(F)F)cc21	Tg IFNy HTS -76
O=C(Cc1ccc(Cl)cc1)N1CCN(S(=O)(=O)c2cc3c4c(c2)CCC(=O)N4CCC3)CC1	none
CN(C)CC/C=C1/c2ccccc2COc2ccccc21	none
CCc1ccc(NC(=O)CN2C(=O)CCc3cc(S(=O)(=O)N4CCC(C)CC4)ccc32)cc1	Tg IFNy HTS -77.2
CN(C)S(=O)(=O)c1ccc2c(c1)cc(C(=O)NC1CCCCCC1)n2Cc1ccncc1	none
Cc1c2c(nn1Cc1ccccc1)NC(=O)CC2COCc1ccccc1 (centres undefined)	none
O=C(CN1C(=O)CCc2cc(S(=O)(=O)N3CCCC3)ccc21)Nc1ccc2c(c1)OCCO2	none
COc1ccccc1NC(=O)N1C[C@@H](O)COC[C@H]2O[C@H](CC(=O)N3CCC(Cc4ccccc4)CC3)CC[C@@H]21	none
CCCCC(=O)OCC(=O)[C@]1(O)Cc2c(O)c3c(c(O)c2[C@@H](O[C@H]2C[C@H](NC(=O)C(F)(F)F)[C@H](O)[C@H](C)O2)C1)C(=O)c1c(OC)cccc1C3=O	Tg IFNy HTS -73
